Rows were chosen to be rich in hits. Some 12% of all compounds tested hit in one or more screens of this group.
HP1b binding inh: HTS for Inhibitors of HP1-beta Chromodomain Interactions with Methylated Histone Tails; Chromobox protein homolog 1 (Homo sapiens), P83916; AlphaScreen HP1-beta / biotin-H3K9me3 peptide binding; Potency, µM (top dose mostly 114 µM), without a hit: at the top dose activity change, negative = inhibition, actives largely listed as inhibitors; actives 0.56% (n = 390,000); also: nearly all actives have a fitted effect of over 70% in size
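Compound inhibition of the preformed complex between 50 nM HP1-beta and 50 nM biotinylated H3K9me3 peptide was read by AlphaScreen. Buffer was PBS pH 7.4 with 0.01% Tween-20. Incubations ran 30 min at room temperature, with 10 ug/mL donor/acceptor beads.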
Sfp PPTase inh: qHTS Assay for Inhibitors of Bacillus subtilis Sfp phosphopantetheinyl transferase (PPTase); 4'-phosphopantetheinyl transferase ffp (Bacillus subtilis), Q9F4F7; Biochemical Sfp PPTase activity, qHTS; Potency, µM, inactives show largest response in the series, negative = inhibition, actives largely listed as inhibitors; actives 3.5% (n = 310,000); AID 1490, 2009;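 also: the enzyme is Sfp with the accession as filed and its product quenches rhodamine fluorescence; 0% = enzyme reaction without inhibitor and -100% = no enzyme wells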
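After 15 min at room temperature with compound, 15 nM Sfp received 5 uM rhodamine-CoA plus 12.5 uM BHQ-2-ybbR (50 mM Hepes pH 7.6, 10 mM MgCl2). Rate came from the fluorescence difference over 30 min, ex 525/em 598 nm.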
L3MBTL1 block: qHTS Assay for the Inhibitors of L3MBTL1 | Potency, µM (highest dose often 57.1 µM), for inactives: at the highest dose activity, negative = inhibition, actives largely listed as inhibitors | AlphaScreen L3MBTL1–H3K9me1 peptide binding | Lethal(3)malignant brain tumor-like protein 1 (Homo sapiens), Q9Y468 | actives 0.66% (n = 230,000); also: % is scaled to controls: 0 for no effect and ±100 for the full control effect; nearly all actives have a fitted effect of over 60% in size
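L3MBTL1 50 nM + b-AHA-H3(1-15)K9me1 75 nM, 30 min RT; compound added, 30 min RT; streptavidin donor/Ni-chelate acceptor beads 10 ug/mL each final, 30 min RT dark; AlphaScreen read.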
JMJD2A Tudor inh: qHTS Assay for Inhibitors of JMJD2A-Tudor Domain. Lysine-specific demethylase 4A (Homo sapiens), O75164. actives 4.4% (n = 390,000). AlphaScreen JMJD2A-Tudor / H3K4me3 peptide binding. Potency, µM (top dose mostly 114 µM), without a hit: at the highest dose activity change, negative = inhibition, actives largely listed as inhibitors. AID 504339, 2011; also: % is scaled to controls: 0 for no effect and ±100 for the full control effect; nearly all actives have a fitted effect of over 50% in size
Target sequence (O75164 whole entry, looked up, the tested form may be a part): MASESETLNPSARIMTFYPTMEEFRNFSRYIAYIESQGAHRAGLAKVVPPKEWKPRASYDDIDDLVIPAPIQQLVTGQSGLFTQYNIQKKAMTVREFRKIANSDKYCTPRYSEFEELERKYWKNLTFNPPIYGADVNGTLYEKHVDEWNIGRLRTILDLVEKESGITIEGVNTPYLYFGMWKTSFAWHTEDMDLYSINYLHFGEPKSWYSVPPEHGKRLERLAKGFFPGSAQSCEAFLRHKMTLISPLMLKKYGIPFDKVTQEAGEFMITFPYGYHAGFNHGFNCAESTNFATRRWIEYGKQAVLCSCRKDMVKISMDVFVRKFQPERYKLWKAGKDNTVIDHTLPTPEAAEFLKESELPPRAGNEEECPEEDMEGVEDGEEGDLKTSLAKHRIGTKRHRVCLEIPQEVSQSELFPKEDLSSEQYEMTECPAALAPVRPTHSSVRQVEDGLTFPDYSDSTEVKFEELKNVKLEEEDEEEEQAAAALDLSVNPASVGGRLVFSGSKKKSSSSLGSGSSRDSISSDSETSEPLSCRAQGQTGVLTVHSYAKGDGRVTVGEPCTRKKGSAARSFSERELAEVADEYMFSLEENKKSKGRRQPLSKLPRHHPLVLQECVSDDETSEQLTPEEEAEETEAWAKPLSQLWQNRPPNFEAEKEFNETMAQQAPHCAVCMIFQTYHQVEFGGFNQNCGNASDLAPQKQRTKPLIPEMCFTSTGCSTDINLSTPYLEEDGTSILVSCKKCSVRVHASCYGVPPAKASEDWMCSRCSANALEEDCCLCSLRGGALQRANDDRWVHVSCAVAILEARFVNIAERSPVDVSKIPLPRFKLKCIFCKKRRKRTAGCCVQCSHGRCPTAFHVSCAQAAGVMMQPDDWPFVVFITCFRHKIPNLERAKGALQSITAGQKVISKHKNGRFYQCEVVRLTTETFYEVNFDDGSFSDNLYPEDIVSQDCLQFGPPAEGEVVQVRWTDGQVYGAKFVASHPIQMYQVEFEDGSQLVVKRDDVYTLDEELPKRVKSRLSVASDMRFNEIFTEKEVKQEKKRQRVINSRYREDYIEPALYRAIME
G9a block: qHTS Assay for Inhibitors of Histone Lysine Methyltransferase G9a; Histone-lysine N-methyltransferase EHMT2 (Homo sapiens), Q96KQ7; G9a H3K9 monomethylation, AlphaScreen, 2 h; Potency, µM (highest dose often 102 µM), without a hit: at the highest dose activity, negative = inhibition, actives largely listed as inhibitors; actives 8.8% (n = 350,000); AID 504332, 2011; also: % is scaled to controls: 0 for no effect and ±100 for the full control effect; nearly all actives have a fitted effect of over 75% in size
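AlphaScreen detection with an anti-monomethyl H3K9 antibody quantified product after a 2 h room-temperature reaction containing 500 nM biotinylated H3K9 peptide, 20 µM SAM and 20 nM enzyme, which had been preincubated 15 min with compound.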
BAZ2B block: qHTS Assay for Inhibitors of BAZ2B | Bromodomain adjacent to zinc finger domain protein 2B (Homo sapiens), Q9UIF8 | AlphaScreen BAZ2B-H3K14Ac peptide displacement | Potency, µM (top dose mostly 114 µM), inactives show top-dose activity change, negative = inhibition, actives largely listed as inhibitors | actives 4.4% (n = 360,000) | AID 504333, 2011; also: % is scaled to controls: 0 for no effect and ±100 for the full control effect; nearly all actives have a fitted effect of over 60% in size
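Complex of BAZ2B and biotin-H3K14Ac (50 nM apiece) forms over 30 min at RT, then faces library compounds up to 110 uM for another 30 min; AlphaScreen beads added, 20 min dark incubation, luminescence read.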
Starred values were filed as active, the others as inactive; [ ] = dose if it differs, or a comment. Calls follow the shape of the dose curve; as a rule, active = well fitted curve in the direction sought with a large enough effect; inconclusive = small, poorly fitted or top-dose-only effect, or another doubt; inactive = no such curve, though single readings can be large; an effect the other way counts as inactive or inconclusive. Potency is read from the fitted curve at half-maximal effect.

`COc1cc(/C=C(/C#N)c2ccc(F)cc2)ccc1OCc1ccc(C(=O)O)o1` gave HP1b binding inh 42%, Sfp PPTase inh -1%, JMJD2A Tudor inh -26%, G9a block inconclusive and BAZ2B block -34%.
Screening COC(=O)c1ccc(NC(=O)CSc2nc(=O)[nH]c3c2CCCC3)cc1 returned HP1b binding inh 23%, JMJD2A Tudor inh -8%, G9a block -5%[59 µM] and BAZ2B block 4%.
For COc1ccc2c(c1)[nH]c1c(=O)n(/N=C/c3ccc(OC)c(CN4CCCC4)c3)cnc12 the results were HP1b binding inh 20%, Sfp PPTase inh 1%, L3MBTL1 block -6%, JMJD2A Tudor inh 3%[11.4 µM], G9a block 0%[12.7 µM] and BAZ2B block -13%.
For Cc1ccc(Cl)cc1NC(=O)CN(C)S(=O)(=O)c1ccc2c(c1)n(C)c(=O)c(=O)n2C the results were HP1b binding inh 33%, JMJD2A Tudor inh 5%, G9a block -1%[59 µM] and BAZ2B block -11%.
`CCOc1ccc2nc(N3C(=O)CNC3=S)sc2c1` gave HP1b binding inh 32%, Sfp PPTase inh -13%, JMJD2A Tudor inh -15%, G9a block 8% and BAZ2B block -21%.
For O=C1CC(N2CCC(Cc3ccccc3)CC2)C(=O)N1CCc1ccccc1 (stereo not drawn) the results were HP1b binding inh 25%, Sfp PPTase inh 56µM*, JMJD2A Tudor inh -5%, G9a block 50µM* and BAZ2B block 0%.
For O=C(NCCCSc1ccccc1)c1cc(Cl)ccc1O the results were HP1b binding inh 88%, Sfp PPTase inh -21%, JMJD2A Tudor inh 33%, G9a block 35µM* and BAZ2B block 50µM*.
For CC(=O)Nc1ccc(C)c([N+](=O)[O-])c1 the results were HP1b binding inh 11%, Sfp PPTase inh 17%, L3MBTL1 block 9%, JMJD2A Tudor inh 4%, G9a block -3% and BAZ2B block 6%.
Screening O=C(/C=C/c1ccc2c(c1)OCCO2)c1ccccc1 returned HP1b binding inh 47%, Sfp PPTase inh -20%, L3MBTL1 block -3%, JMJD2A Tudor inh -16%, G9a block 56% and BAZ2B block -1%.
NCCCC[C@@H]1NC(=O)c2cc([N+](=O)[O-])cc(I)c2SC[C@@H](C(N)=O)NC(=O)[C@H](CCC(N)=O)NC1=O was read as HP1b binding inh 27%, Sfp PPTase inh 9%, L3MBTL1 block 5%, JMJD2A Tudor inh inconclusive, G9a block 8.9µM* and BAZ2B block inconclusive.
`Cn1ccnc1SCc1cn2ccccc2n1` gave HP1b binding inh 5%, Sfp PPTase inh 9%, L3MBTL1 block 8%, JMJD2A Tudor inh inconclusive, G9a block inconclusive and BAZ2B block -4%.
CCN1CCN(c2nc(-c3cccnc3)nc3ccccc23)CC1 was read as HP1b binding inh 5%, Sfp PPTase inh 11%, L3MBTL1 block 1%[11.4 µM], JMJD2A Tudor inh 89µM*, G9a block inconclusive and BAZ2B block -34%.
Screening CCOC(=O)c1c(CN2CCN(C)CC2)oc2ccc(OC)cc12 returned HP1b binding inh 19%, Sfp PPTase inh 10%, JMJD2A Tudor inh inconclusive, G9a block inconclusive and BAZ2B block 79µM*.
Screening CCOC(=O)c1ccc(NC(=O)c2cnn3c(=O)c4c(n(CC)c23)CCN(Cc2ccc(OC)cc2)C4)cc1 returned HP1b binding inh 5%[57 µM], JMJD2A Tudor inh -29%, G9a block 7%[59 µM] and BAZ2B block -18%.
Screening O=C(CNC(=O)c1cccc2ccccc12)OC(C(=O)Nc1cc(C(F)(F)F)ccc1Cl)c1ccccc1 (stereo not drawn) returned JMJD2A Tudor inh -10%.
Screening CC(O)C1CCC2C3CCC4CC(O)CCC4(C)C3CCC12C (stereo not drawn) returned Sfp PPTase inh 15% and G9a block 16%[59 µM].
COc1ccc(/C=C/C(=O)Nc2nc3n(n2)C(c2ccc(F)cc2)C=C(c2ccccc2)N3)cc1 (stereo not drawn) was read as HP1b binding inh 14%, JMJD2A Tudor inh -17%, G9a block -32%[59 µM] and BAZ2B block -39%.
Screening CCCC(=O)NC(c1ccco1)c1c(O)ccc2ccccc12 (stereo not drawn) returned HP1b binding inh -5%, Sfp PPTase inh -6%, L3MBTL1 block -2%, JMJD2A Tudor inh -35%, G9a block 13µM* and BAZ2B block -27%.
Screening CCOc1ccc(N2C(=O)S/C(=C\c3ccc(O)c(OCC)c3)C2=O)cc1 returned HP1b binding inh 43%, Sfp PPTase inh 8%, L3MBTL1 block 2%, JMJD2A Tudor inh -25%, G9a block -5% and BAZ2B block -27%.
Screening O=C(c1ccc(NC(=S)NCc2ccco2)cc1)N1CCOCC1 returned HP1b binding inh 10%, Sfp PPTase inh 14%, L3MBTL1 block -1%, JMJD2A Tudor inh -7%, G9a block 45µM* and BAZ2B block -18%.
Screening COc1ccc(-n2nc3c(N4CCCC(C(=O)NCc5ccc(C)cc5)C4)nnc(C)c3c2C)cc1 (stereo not drawn) returned HP1b binding inh 14%, JMJD2A Tudor inh 56µM*, G9a block inconclusive and BAZ2B block 50µM*.
Oc1ccccc1CN1CCC(C(O)(c2ccccc2)c2ccccc2)CC1 was read as HP1b binding inh inconclusive, Sfp PPTase inh -17%, L3MBTL1 block -1%, JMJD2A Tudor inh inconclusive, G9a block 8.9µM* and BAZ2B block -38%.
Screening CCc1n[nH]c(=S)n1/N=C/c1cccc2ccccc12 returned HP1b binding inh 32%, Sfp PPTase inh -17%, L3MBTL1 block -1%, JMJD2A Tudor inh inconclusive, G9a block 1.6µM* and BAZ2B block -18%.
For CNc1cc(N2CCCCCC2)ccc1[N+](=O)[O-] the results were HP1b binding inh inconclusive, Sfp PPTase inh -16%, L3MBTL1 block -21%, JMJD2A Tudor inh inconclusive, G9a block -45%[12.7 µM] and BAZ2B block inconclusive.
`Cc1cccc(C(C)(C)C)c1OCCN1CCCC1` gave HP1b binding inh inconclusive, Sfp PPTase inh -45%, L3MBTL1 block -13%, JMJD2A Tudor inh 4.5µM*, G9a block 25µM* and BAZ2B block -9%.
CCOc1ccc(NC(=O)c2ccc3c(=O)n4nc(Nc5ccccc5C)sc4nc3c2)cc1 was read as HP1b binding inh 45%, JMJD2A Tudor inh 1%, G9a block inconclusive and BAZ2B block -13%.
`CC(C)(C)OC(=O)[C@H](CCCCN)NC(=O)c1nc[nH]c1C(=O)NCCCCCN` gave HP1b binding inh 1%, L3MBTL1 block -3%, JMJD2A Tudor inh -22%, G9a block -10%[12.7 µM] and BAZ2B block inconclusive.

Source: PubChem (National Center for Advancing Translational Sciences (NCATS))
